# Source: PubChem
# Beta apoptosis – blocks beta cell apoptosis | AID 435005 | protection from apoptosis, % (test concentration not listed) | INS-1E cytokine-induced death, ATP luminescence, 48 h; percent of positive-control rescue, neutral wells zero | 300,000 tested, 0.8% active;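 active = Every replicate reaches about 75%, or at least half do and their mean reaches it too, limit read from the data; inconclusive = At least half of replicates reach the limit but their mean does not; inactive = Under half of replicates reach the limit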;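 note: 0% = cytokine-treated negative control wells and 100% = positive control rescue; higher means more ATP so stronger rescue from cytokine killing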
# Calb FLC – C. albicans growth modulation with fluconazole; C. albicans CaCi-2 (fluconazole-resistant clinical isolate) + fluconazole, Alamar Blue growth, 48 h; growth inhibition, % (no concentration beside the values); 300,000 tested, 0.57% active; AID 1979;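 active = growth inhibition above about 58% in most replicates, limit read from the data, passing the limit was not always enough; inconclusive = exactly half the replicates above a set limit; inactive = most replicates below a set limit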;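 note: all wells also contain fluconazole at 8 µg/ml as a sub-toxic cotreatment; 0% = median of DMSO wells and 100% = median of geldanamycin control wells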
# MPTP block – blocks calcium-induced mitochondrial swelling; inhibition, % at 10 µM; 360,000 tested, 1.4% active; AID 602449; isolated mouse mitochondria, Ca2+ swelling absorbance, 30 min;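 active = inhibition of 50% or more, scaled per plate between neutral and stimulator controls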;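 note: 0% = DMSO wells given calcium and 100% = 1 mM EGTA wells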
# CSC inhib – cancer stem cell inhibition; cancer stem cell-like cells viability, luminescence; inhibition, % at 7.5 µM; 300,000 tested, 1.1% active; AID 2717; in the data active = inhibition above about 75%; inconclusive = no clear call, values can overlap the other calls; tested in HMLE shEcad cells
# Mdm2 MdmX PPI – disrupts the human Mdm2-MdmX interaction. AID 485346. 330,000 tested, 3% active. SaOS-2 split-luciferase Mdm2/MdmX complementation, luminescence. inhibition, % at 8 µM;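 active = inhibition of at least 50% at 8 µM in the primary screen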
# Mdm2 MdmX conf – human Mdm2/MdmX binding inhibition, confirmed; shares compounds with Mdm2 MdmX PPI; luminescent assay; inhibition, % at 8 µM; 10,000 tested, 55% active; in the data active = inhibition above about 40%
# FLuc counter – inhibits full-length luciferase, flagging false Mdm2/MdmX hits; shares compounds with Mdm2 MdmX PPI; SaOS-2 full-length luciferase counterscreen, luminescence; inhibition, % at 8 µM; 6,200 tested, 77% active; AID 504607;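 active = mean inhibition at 8 µM reaching about 37%, which flags the compound as non-specific, limit read from the data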;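 note: p53-null SaOS-2 cells with luciferase driven by a doxycycline-inducible promoter; compound on cells about two nights before reading with doxycycline added after day one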
# The depositor's hits bear a star; ? = inconclusive; . = not tested or not shown. Shown are actives, neighbours in structure and some others; about 4.8% of the full set was active somewhere.
SMILES,Beta apoptosis,Calb FLC,MPTP block,CSC inhib,Mdm2 MdmX PPI,Mdm2 MdmX conf,FLuc counter
O=C1NC(=O)N(c2ccccc2)C(=O)/C1=C\C=C\c1ccccc1,12.6,2.2,5.1,60.2,77.7*,10.9,.
CCC(=NCCO)c1c(O)n(-c2ccccc2)c(=O)[nH]c1=O,-0.7,-12.6,-0.1,-9.0,7.7,.,.
CCCCCCn1c(=O)c(C(=O)Nc2cnccn2)c(O)c2ccccc21,27.8,7.2,14.3,40.7,61.3*,52.0*,46.3*
CCOC(=O)c1cc2c(cn1)[C@H](CCO)NC2,.,.,-0.3,.,.,.,.
Cc1cc(C)cc(N2C(=O)NC(=O)/C(=C\C=C\c3ccco3)C2=O)c1,13.8,1.1,-4.8,17.2,.,.,.
Cc1ccc(-n2c(-c3cccs3)nc3ccccc3c2=O)cc1,-9.0,3.9,0.6,78.5*,-17.3,.,.
CCCCCCCCCCCCCCCC[N+](C)(C)C,117.1*,102.1*,3.8,102.0*,90.0*,76.2*,8.8
O=[N+]([O-])c1cc(F)c(N2CCCCC2)cc1Br,-0.5,6.8,1.3,-11.0,7.9,.,.
O=[N+]([O-])c1cc(Cl)c(O)c(-[n+]2c(-c3ccccc3)cc(-c3ccccc3)cc2-c2ccccc2)c1,14.1,-2.0,1.6,-3.5,13.6,.,.
CN1CCc2cc3c(c4c2C1Cc1ccccc1-4)OCO3 (configuration not stated),88.2*,92.4*,0.4,17.8,58.8*,51.6*,60.8*
COc1ccc(CCN)cc1OC,-1.0,-14.5,-0.1,-7.8,16.3,.,.
CCCCCn1c(=O)c(C(=O)NCc2ccncc2)c(O)c2ccccc21,16.4,84.4*,2.0,23.3,51.4*,12.8,.
CCCCn1c(=O)c(C(=O)NCc2ccc(Cl)cc2)c(O)c2ccccc21,.,11.0,3.6,75.9*,51.8*,13.9,.
CC(C)CN1Cc2ccccc2-n2nncc2C1,.,.,-0.9,.,.,.,.
Clc1cccc(N2Cc3cc(-c4ccccc4)ccc3-n3nncc3C2)c1,.,.,3.5,.,.,.,.
COc1ccc(O)c2c(=O)c3c(OC)cc4c(c3oc12)C1C=COC1O4 (configuration not stated),23.9,-1.8,-2.0,35.9,73.7*,63.2*,41.6*
C[n+]1c(-c2ccccc2)c2cc(N)ccc2c2ccc(N)cc21,97.1*,92.7*,4.9,43.8,84.9*,70.2*,13.0
Cc1ccc(N2C(=O)NC(=O)/C(=C/C=C/c3ccco3)C2=O)cc1,9.1,7.4,0.3,79.3*,53.7*,31.8,.
Cc1ccc(Oc2cc(NN3CCCCC3)c([N+](=O)[O-])cc2[N+](=O)[O-])c([N+](=O)[O-])c1,-1.2,-4.9,0.4,16.9,50.6*,28.4,.
Nc1ccc(CCN2CCCC2)cc1,2.5,-3.8,-0.6,-8.2,-6.0,.,.
Cc1ccc(-c2cc(-c3ccccc3)cc(-c3ccccc3)[n+]2-c2ccccc2)cc1,121.0*,86.1*,11.3,25.3,96.1*,92.0*,12.7
CC[C@H]1c2ccccc2[C@@H]2CC[C@H]1N2c1ccccc1,.,.,0.4,.,.,.,.
Cn1ncnc2c(=O)n(C)c(=O)nc1-2,125.0*,16.9,1.2,175.7*,91.7*,84.2*,21.1
CN1C2CCC1/C(=C/c1ccccn1)C(=O)/C2=C\c1ccccn1,99.7*,.,-1.4,38.4,.,.,.
Cc1ccc(N2C(=O)NC(=O)/C(=C/c3cnn(-c4ccc(C)cc4)c3)C2=O)cc1,85.2*,-5.5,39.4,9.6,-1.3,.,.
CCOC(=O)[C@]12Cc3cc(OC)ccc3[C@H]1N(CCC(=O)OC)C(=O)c1cc(OC)ccc12,.,.,-0.5,.,.,.,.
CC1C(=O)CC2(C(C)C)CC12 (configuration not stated),.,.,-1.1,.,.,.,.
C=C(C)[C@@]12OC3(c4ccccc4)O[C@@H]1C1[C@@H]4O[C@]4(CO)[C@@H](O)[C@]4(O)C(=O)C(C)=C[C@H]4[C@@]1(O3)[C@H](C)[C@H]2OC(=O)/C=C/C=C/c1ccccc1 (some centres not stated),2.6,-2.3,2.0,6.4,76.8*,12.1,.
COC(=O)[C@@H]1C[C@H]1[C@@H](NP(=O)(c1ccccc1)c1ccccc1)c1ccccc1,-0.1,-3.6,-0.1,7.5,56.3*,40.2*,62.7*
Cn1c(NN=O)nc2ccccc21,100.3*,82.4,0.2,114.9*,59.1*,82.5*,35.8
